# Laboratory results taken from doi:10.1101/2025.02.07.636106.
# Columns and labels:
# [1] = molecular target: Large ribosomal subunit protein eL36 (UniProt Q9Y3U8); test: cross-linking mass spectrometry
# Obscurin = Obscurin (UniProt Q5VST9); test: cross-linking mass spectrometry
# [2] = molecular target: Inositol 1,4,5-trisphosphate-gated calcium channel ITPR2 (UniProt Q14571); test: cross-link between two proteins; cross-linking mass spectrometry
# [3] = molecular target: Nucleolar and coiled-body phosphoprotein 1 (UniProt Q14978); test: as above
# [4] = molecular target: Putative ribosomal protein eS10-like (UniProt Q9NQ39); test: as above
# [5] = molecular target: Ragulator complex protein LAMTOR3 (UniProt Q9UHA4); test: as above
# [6] = molecular target: Synaptonemal complex protein 2-like (UniProt Q5T4T6); test: as above
# [7] = molecular target: V-type proton ATPase subunit D (UniProt Q9Y5K8); test: as above
# [8] = molecular target: Zinc finger protein 28 homolog (UniProt Q8NHY6); test: as above
# Zinc finger protein 786 = molecular target: T1, Zinc finger protein 786 (UniProt Q8N393); test: as above
# T1 sequence: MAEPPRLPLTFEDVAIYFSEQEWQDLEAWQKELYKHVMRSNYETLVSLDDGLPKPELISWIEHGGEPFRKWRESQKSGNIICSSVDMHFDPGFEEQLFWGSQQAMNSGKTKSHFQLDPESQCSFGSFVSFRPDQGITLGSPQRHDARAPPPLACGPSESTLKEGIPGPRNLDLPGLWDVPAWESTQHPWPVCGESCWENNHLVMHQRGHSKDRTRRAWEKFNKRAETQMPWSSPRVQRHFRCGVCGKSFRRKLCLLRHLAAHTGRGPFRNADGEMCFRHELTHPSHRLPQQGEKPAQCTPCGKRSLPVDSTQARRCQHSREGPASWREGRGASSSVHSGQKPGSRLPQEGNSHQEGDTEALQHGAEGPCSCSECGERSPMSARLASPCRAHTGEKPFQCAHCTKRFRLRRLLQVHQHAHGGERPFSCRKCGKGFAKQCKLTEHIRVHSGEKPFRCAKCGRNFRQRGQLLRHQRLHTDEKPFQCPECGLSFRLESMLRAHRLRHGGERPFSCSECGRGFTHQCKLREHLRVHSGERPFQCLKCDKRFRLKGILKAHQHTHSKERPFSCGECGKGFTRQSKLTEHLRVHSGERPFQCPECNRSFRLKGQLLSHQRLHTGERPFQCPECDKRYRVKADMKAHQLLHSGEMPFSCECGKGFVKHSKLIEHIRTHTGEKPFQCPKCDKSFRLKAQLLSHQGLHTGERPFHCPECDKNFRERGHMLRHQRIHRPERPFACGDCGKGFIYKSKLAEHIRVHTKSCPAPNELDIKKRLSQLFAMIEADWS
# [9] = molecular target: Cullin-associated NEDD8-dissociated protein 1 (UniProt Q86VP6); test: co-fractionation; co-fractionation; cross-linking mass spectrometry
# Actin-related protein 2 = Actin-related protein 2 (UniProt P61160); test: cross-link between two proteins; co-fractionation; cross-linking mass spectrometry
# [10] = molecular target: Actin-related protein 2/3 complex subunit 1A (UniProt Q92747); test: as above
# [11] = molecular target: Actin-related protein 2/3 complex subunit 3 (UniProt O15145); test: as above
# [12] = molecular target: Actin-related protein 2/3 complex subunit 4 (UniProt P59998); test: as above
# [13] = molecular target: Vacuolar protein sorting-associated protein 35 (UniProt Q96QK1); test: as above
# [14] = molecular target: Enhancer of rudimentary homolog (UniProt P84090); test: cross-link between two proteins; affinity purification or IP with mass spectrometry; cross-linking mass spectrometry
# Sequence of Cullin-associated NEDD8-dissociated protein 1 (Q86VP6 whole entry): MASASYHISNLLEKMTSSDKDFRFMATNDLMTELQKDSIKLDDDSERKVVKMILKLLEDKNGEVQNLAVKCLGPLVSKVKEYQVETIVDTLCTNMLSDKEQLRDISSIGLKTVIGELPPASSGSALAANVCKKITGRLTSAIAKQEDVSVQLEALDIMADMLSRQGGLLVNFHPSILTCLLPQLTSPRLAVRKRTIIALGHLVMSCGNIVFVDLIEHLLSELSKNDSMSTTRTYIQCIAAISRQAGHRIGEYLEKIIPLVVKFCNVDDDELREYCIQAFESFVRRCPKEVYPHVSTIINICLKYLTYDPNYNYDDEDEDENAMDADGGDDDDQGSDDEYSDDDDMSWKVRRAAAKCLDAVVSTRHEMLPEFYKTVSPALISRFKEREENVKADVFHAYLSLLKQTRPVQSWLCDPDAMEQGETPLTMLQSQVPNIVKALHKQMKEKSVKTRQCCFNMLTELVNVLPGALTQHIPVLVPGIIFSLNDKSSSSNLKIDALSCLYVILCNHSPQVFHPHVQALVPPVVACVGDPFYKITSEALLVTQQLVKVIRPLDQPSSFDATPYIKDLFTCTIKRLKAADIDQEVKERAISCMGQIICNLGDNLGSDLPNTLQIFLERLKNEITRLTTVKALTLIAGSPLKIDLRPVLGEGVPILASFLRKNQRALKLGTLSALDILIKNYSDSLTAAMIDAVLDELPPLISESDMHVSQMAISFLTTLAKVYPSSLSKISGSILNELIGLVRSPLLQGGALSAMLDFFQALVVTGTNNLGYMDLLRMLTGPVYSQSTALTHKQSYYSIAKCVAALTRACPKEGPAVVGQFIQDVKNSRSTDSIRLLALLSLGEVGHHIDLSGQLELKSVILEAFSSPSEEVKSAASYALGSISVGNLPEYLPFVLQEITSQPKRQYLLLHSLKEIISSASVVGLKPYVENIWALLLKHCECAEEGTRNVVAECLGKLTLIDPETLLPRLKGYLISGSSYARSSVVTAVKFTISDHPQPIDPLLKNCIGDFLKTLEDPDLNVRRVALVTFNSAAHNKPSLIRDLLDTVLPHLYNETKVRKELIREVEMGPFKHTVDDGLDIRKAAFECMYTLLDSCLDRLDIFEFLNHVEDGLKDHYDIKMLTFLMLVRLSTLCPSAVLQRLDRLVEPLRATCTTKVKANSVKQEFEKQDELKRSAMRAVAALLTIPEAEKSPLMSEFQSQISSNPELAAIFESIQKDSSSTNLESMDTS
# Sequence of Ragulator complex protein LAMTOR3 (Q9UHA4 whole entry, one chain of several): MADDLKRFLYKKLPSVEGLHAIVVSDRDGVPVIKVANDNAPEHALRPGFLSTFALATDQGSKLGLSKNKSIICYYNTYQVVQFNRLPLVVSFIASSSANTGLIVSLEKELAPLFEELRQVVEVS
# Sequence of V-type proton ATPase subunit D (Q9Y5K8 whole entry): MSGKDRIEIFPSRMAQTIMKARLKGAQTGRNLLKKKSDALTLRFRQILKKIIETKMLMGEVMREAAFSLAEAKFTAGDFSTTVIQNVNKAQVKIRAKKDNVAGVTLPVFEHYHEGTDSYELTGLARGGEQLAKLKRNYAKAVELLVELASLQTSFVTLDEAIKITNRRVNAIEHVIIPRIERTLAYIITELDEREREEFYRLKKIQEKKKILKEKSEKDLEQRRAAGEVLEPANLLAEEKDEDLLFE
# Sequence of Cullin-1, Q13616 (Q13616 whole entry): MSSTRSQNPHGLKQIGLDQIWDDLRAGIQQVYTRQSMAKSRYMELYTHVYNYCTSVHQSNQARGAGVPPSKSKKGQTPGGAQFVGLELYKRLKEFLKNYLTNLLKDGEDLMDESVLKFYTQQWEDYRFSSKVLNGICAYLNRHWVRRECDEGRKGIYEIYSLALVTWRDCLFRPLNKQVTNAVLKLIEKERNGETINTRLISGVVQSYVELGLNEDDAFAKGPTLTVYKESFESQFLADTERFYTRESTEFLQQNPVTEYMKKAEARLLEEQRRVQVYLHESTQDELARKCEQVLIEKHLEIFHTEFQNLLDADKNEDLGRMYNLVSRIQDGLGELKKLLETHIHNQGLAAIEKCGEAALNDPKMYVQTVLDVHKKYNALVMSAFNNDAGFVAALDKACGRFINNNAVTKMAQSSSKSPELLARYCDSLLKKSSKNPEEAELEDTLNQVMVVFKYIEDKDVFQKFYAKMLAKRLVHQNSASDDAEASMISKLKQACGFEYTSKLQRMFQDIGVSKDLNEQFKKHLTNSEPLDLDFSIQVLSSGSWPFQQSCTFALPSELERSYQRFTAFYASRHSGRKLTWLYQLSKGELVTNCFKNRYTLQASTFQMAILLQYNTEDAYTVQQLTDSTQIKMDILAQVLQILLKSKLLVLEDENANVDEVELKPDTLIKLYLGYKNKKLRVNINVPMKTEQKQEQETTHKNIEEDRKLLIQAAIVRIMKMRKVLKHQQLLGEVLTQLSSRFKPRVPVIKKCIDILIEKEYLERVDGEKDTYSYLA
# Sequence of V-type proton ATPase catalytic subunit A, P38606 (P38606 whole entry): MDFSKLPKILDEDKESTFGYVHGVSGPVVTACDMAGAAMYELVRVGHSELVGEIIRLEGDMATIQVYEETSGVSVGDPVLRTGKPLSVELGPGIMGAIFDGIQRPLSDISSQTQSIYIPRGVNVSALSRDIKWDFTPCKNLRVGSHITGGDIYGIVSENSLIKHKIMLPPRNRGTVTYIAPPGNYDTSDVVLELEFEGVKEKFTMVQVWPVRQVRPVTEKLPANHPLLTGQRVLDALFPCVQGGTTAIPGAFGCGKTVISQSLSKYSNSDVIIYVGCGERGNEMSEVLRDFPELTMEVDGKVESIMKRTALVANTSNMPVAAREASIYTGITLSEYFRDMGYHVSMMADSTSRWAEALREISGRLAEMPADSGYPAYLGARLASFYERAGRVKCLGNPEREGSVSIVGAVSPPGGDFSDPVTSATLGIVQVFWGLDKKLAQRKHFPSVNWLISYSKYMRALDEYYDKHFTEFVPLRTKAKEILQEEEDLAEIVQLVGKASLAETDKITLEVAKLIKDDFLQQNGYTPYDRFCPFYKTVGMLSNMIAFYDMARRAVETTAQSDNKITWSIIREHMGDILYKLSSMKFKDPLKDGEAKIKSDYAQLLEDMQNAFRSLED
# Sequence of Ragulator complex protein LAMTOR1, Q6IAA8 (Q6IAA8 whole entry, one chain of several): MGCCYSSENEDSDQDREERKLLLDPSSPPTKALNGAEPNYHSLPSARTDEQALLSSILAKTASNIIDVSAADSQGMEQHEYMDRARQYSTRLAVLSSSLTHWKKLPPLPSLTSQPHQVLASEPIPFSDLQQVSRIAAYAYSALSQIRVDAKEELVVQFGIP
# Sequence of Histone H1.4, P10412 (P10412 whole entry): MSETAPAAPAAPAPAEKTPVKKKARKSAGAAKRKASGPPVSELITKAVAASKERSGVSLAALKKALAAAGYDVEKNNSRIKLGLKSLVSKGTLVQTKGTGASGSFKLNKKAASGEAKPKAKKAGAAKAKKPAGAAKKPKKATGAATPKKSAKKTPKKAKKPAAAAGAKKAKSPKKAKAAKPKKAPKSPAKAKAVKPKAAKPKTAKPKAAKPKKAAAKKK
substance,measurement,setting,value
"Small ribosomal subunit protein uS17, P62280",listed as a hit,[1],yes
"Large ribosomal subunit protein eL8, P62424",listed as a hit,Obscurin,yes
"Large ribosomal subunit protein uL29, P42766",listed as a hit,[2],yes
"Small ribosomal subunit protein eS7, P62081",listed as a hit,[3],yes
"Small ribosomal subunit protein eS10, P46783",listed as a hit,[4],yes
"Ragulator complex protein LAMTOR1, Q6IAA8",listed as a hit,[5],yes
"Large ribosomal subunit protein uL5, P62913",listed as a hit,[6],yes
"V-type proton ATPase catalytic subunit A, P38606",listed as a hit,[7],yes
"Large ribosomal subunit protein uL1, P62906",listed as a hit,[8],yes
"Histone H1.4, P10412",listed as a hit,Zinc finger protein 786,yes
"Cullin-1, Q13616",listed as a hit,[9],yes
"Actin-related protein 2/3 complex subunit 5, O15511",listed as a hit,Actin-related protein 2,yes
"Actin-related protein 3, P61158",listed as a hit,[10],yes
"Actin-related protein 2/3 complex subunit 2, O15144",listed as a hit,[11],yes
same,listed as a hit,[12],yes
"Vacuolar protein sorting-associated protein 26A, O75436",listed as a hit,[13],yes
"DNA-directed RNA polymerase II subunit RPB1, P24928",listed as a hit,[14],yes
